ALDH1A1 block – qHTS Assay for Inhibitors of Aldehyde Dehydrogenase 1 (ALDH1A1); 7.3% of 220,000 active; Potency, µM (series often up to 75.3 µM), for inactives: top-dose activity, negative = inhibition, most hits filed as inhibitors; Purified ALDH1A1, NADH fluorescence, propionaldehyde substrate; AID 1030, 2008;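 note: plate controls were no enzyme wells and a reference inhibitor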
KDM4E inh – qHTS Assay for Inhibitors of Human Jumonji Domain Containing 2E (JMJD2E); JMJD2E catalytic domain, FDH-coupled NADH fluorescence (FDH is formaldehyde dehydrogenase); Potency, µM (doses to about 57.1 µM), for inactives: top-dose activity change, negative = inhibition, usual class: inhibitors; 1.6% of 230,000 active; AID 2147, 2009;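 note: 0% = wells with enzyme and -100% = buffer wells without enzyme; nearly all actives have a fitted effect of over 50% in size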
Target sequence (B2RXH2 1-337 limits assumed): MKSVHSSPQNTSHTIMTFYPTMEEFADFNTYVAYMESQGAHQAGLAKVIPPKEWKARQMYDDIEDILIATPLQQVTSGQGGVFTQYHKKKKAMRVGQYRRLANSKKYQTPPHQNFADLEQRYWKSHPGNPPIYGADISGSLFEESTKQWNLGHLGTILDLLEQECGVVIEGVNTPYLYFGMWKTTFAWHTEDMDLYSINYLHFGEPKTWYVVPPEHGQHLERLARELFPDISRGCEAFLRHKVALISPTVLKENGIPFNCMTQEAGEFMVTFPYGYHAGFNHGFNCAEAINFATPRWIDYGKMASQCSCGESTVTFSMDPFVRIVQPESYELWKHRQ
Tau fibril FP – qHTS for Inhibitors of Tau Fibril Formation, Fluorescence Polarization | Microtubule-associated protein tau (Homo sapiens), P10636 | K18 P301L tau heparin fibrillization, Alexa594 FP, 6 h | Potency, µM (doses to about 57.7 µM), without a hit: at the top dose activity, negative = inhibition, actives largely listed as inhibitors | 0.39% of 280,000 active | AID 1468, 2008; active = well fitted curve in the direction sought with a large enough effect; inconclusive = small, poorly fitted or top-dose-only effect, or another doubt; inactive = no such curve, though single readings can be large; an effect the other way counts as inactive or inconclusive; note: nearly all actives have a fitted effect of over 55% in size
Target sequence (P10636 561-689 P618L limits assumed): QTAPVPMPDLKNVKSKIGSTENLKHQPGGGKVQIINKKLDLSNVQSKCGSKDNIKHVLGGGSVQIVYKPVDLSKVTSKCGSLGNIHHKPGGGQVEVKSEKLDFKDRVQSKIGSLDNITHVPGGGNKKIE
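K18 P301L tau (15 uM unlabeled/0.24 uM Alexa 594-labeled, final) + compound + heparin 20 uM final; 100 mM NaOAc pH 7; 6 hr 37 C; ThT 30 uM final added, 1 hr RT; FP ex 555/em 632 nm.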
Tau fluor cs – Counterscreen qHTS for Inhibitors of Tau Fibril Formation, Fluorescence Polarization. tau K18 P301L Alexa594 fluorescence, heparin fibrillization. 0.93% of 280,000 active. Potency, µM (highest dose often 57.7 µM), without a hit: at the top dose activity change, negative = decrease; active = well fitted curve in the direction sought with a large enough effect; inconclusive = small, poorly fitted or top-dose-only effect, or another doubt; inactive = no such curve, though single readings can be large; an effect the other way counts as inactive or inconclusive; note: nearly all actives have a fitted effect of over 55% in size
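Human tau K18 P301L (15 uM unlabeled, 0.24 uM Alexa 594-labeled) in 100 mM sodium acetate pH 7 with 20 uM heparin, 6 hr at 37 C. ThT 30 uM added, 1 hr ambient; Alexa 594 FP and total fluorescence read at 555/632 nm.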
Tau fibril ThT – qHTS for Inhibitors of Tau Fibril Formation, Thioflavin T Binding; 2.1% of 270,000 active; Potency, µM (highest dose often 57.4 µM), without a hit: at the top dose activity, negative = inhibition, usual class: inhibitors; recombinant tau K18 P301L, heparin-induced fibrillization, ThT fluorescence; active = well fitted curve in the direction sought with a large enough effect; inconclusive = small, poorly fitted or top-dose-only effect, or another doubt; inactive = no such curve, though single readings can be large; an effect the other way counts as inactive or inconclusive; note: nearly all actives have a fitted effect of over 55% in size
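ThT emission at 510 nm, taken 1 hr after adding 30 uM dye, quantifies aggregates formed when 20 uM heparin acts on human tau K18 P301L for 6 hr at 37 C.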
HPGD inh – qHTS Assay for Inhibitors of HPGD (15-Hydroxyprostaglandin Dehydrogenase); 4.3% of 150,000 active; Potency, µM, without a hit: at the top dose activity change, negative = inhibition, most hits filed as inhibitors; 15-hydroxyprostaglandin dehydrogenase [NAD(+)] (Homo sapiens), P15428; purified HPGD, NADH fluorescence kinetic, PGE2 substrate
Target sequence (P15428 whole entry, looked up): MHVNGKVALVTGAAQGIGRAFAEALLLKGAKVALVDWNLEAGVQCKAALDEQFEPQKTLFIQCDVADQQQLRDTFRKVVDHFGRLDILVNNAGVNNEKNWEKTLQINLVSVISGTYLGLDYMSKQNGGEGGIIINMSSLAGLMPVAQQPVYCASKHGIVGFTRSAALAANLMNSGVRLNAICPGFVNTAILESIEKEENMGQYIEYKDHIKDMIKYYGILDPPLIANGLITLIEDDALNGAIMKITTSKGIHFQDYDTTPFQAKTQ
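NADH formation kinetics: reaction with 30 uM PGE2 and 1 mM NAD+ (final), 20 nM enzyme, Tris-HCl pH 8 with Tween 20, after 15 min compound preincubation at room temperature. Fluorescence change, last versus first of five reads.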
* hit, by the source's call; ? = inconclusive; / = not tested or not shown; [ ] = dose if it differs, or a comment. The list is not random: actives were taken first. Their share in the collection is about 9.9%. Unless noted, calls come from the whole dose curve; as a rule, active = well fitted inhibition curve with a large enough effect (not every such curve was filed as active); inconclusive = small, poorly fitted or top-dose-only effect, or another doubt; inactive = no such curve, though single readings can be large or run the other way. Unless noted, % is set by controls: 0 for no effect and ±100 for the full control effect; potency is the fitted concentration of half-maximal effect.

SMILES	ALDH1A1 block	KDM4E inh	Tau fibril FP	Tau fluor cs	Tau fibril ThT	HPGD inh
O=C(CCN1CCOCC1)Nc1ccc(F)cc1F	1.6%[13.5 µM]	/	/	/	/	-0.4%
NCCC[C@@H](CC(=O)N[C@@H]1CCCC[C@H]1C(=O)N[C@H](CC(=O)N[C@@H](CCC(=O)O)CC(=O)O)Cc1c[nH]c2ccccc12)NC(=O)C[C@H](Cc1ccccc1)NC(=O)[C@@H]1CNCC[C@H]1N	-5.6%	-15.1%	6.8%	-2.4%	-1.9%	-11.3%
N#CC1=C2SCN(C3CCCCC3)CN2C(=O)CC1c1ccc(Br)cc1 (centres undefined)	/	/	?	-27.6%	?	/
COc1ccc2ccccc2c1C1CC(=O)N2CN(C3CCCCC3)CSC2=C1C#N (centres undefined)	28.2µM*	-8.8%	?	-23.5%	28.2µM*	17.8µM*
Cc1ccc(C(=O)N2NC(c3ccc(F)cc3)C3C(=O)N(c4ccc(C)c(C)c4)C(=O)C32)cc1 (centres undefined)	5.0%	-0.5%	0.8%	-6.8%	3.8%	?
COc1cc(NC(=O)N2CCC(CN3CCCC3)CC2)cc(OC)c1OC	/	/	5.2%	0.6%	3.5%	/
COc1ccccc1/C=C/C=N/n1c(-c2ccc(F)cc2)n[nH]c1=S	?	-10.1%	-3.4%	-17.0%	-4.4%	/
COc1cccc(=O)c2c(C)n(-c3cc(C)cc(C)c3)c(C)c12	-5.1%	0.6%	?	-15.0%	28.2µM*	28.2µM*
O=C1CC(Sc2nnnn2C2CCCCC2)C(=O)N1c1ccccc1 (centres undefined)	3.55µM*	8.4%	-6.7%	-7.9%	?	?
O=C(NC1CCCCC1)c1nc2c(nnn2Cc2ccccc2Cl)c(=O)[nH]1	?	0.8%	-4.6%	1.0%	-13.3%	4.47µM*
CCC(Oc1ccccc1F)C(=O)Nc1c(C(=O)c2ccccc2)oc2ccccc12 (centres undefined)	/	/	?	?	-11.7%	/
Cn1c(N)c(C(=O)COC(=O)COc2ccccc2C#N)c(=O)n(C)c1=O	0.4%	2.0%	-4.3%	-5.6%	-2.1%	/
Cc1cccnc1CN1CCN(Cc2nc(C(c3ccccc3)c3ccccc3)no2)CC1	?	-7.8%	8.2%	-1.3%	-10.3%	/
CC1CCCN(C(=O)c2ccncc2)C1 (centres undefined)	3.4%	12.7%	5.3%	3.5%	5.1%	-29.7%
CC1CCN(C(=O)c2cc(-c3ccc(Cl)c(Cl)c3)on2)CC1	?	-4.3%	6.4%	5.0%	3.4%	14.1µM*
COc1c(-c2ccc(O)c(O)c2)oc2cc(O)cc(O)c2c1=O	-7.1%	14.1µM*	-6.3%	?	?	-8.2%
COc1ccc(-n2c(Cc3cccn3C)nnc2SCC(=O)Nc2ccc3c(c2)OCO3)cc1	14.1µM*	-17.6%	1.7%	-25.1%	-14.2%	-18.4%
COC(=O)/C=C/C(=O)Nc1ccc(O)c(Cl)c1	12.6µM*	-4.1%	11.7%	-25.5%	?	-13.3%
CCc1ccccc1NS(=O)(=O)c1ccc2c(c1)CCCN2C(=O)C1CCC1	/	/	5.0%	-6.1%	?	/
Cc1cccc(N=Nc2c(C)c(C#N)c(O)[nH]c2=O)c1	-8.0%	-0.7%	1.7%	-20.1%	1.12µM*	/
C=CCN1C(=O)/C(=c2\sc3nc(=O)c(Cc4ccccc4Cl)nn3c2=O)c2ccccc21	3.55µM*	-7.1%	?	-11.9%	?	/
Cn1cnnc1SC1CCCCC1NS(=O)(=O)c1ccccc1 (centres undefined)	7.94µM*	-3.1%	-1.6%	-1.1%	2.5%	-3.3%
COc1ccc(COC(=O)C2=C(C)NC(=O)CC2c2cccc(Cl)c2Cl)cc1 (centres undefined)	/	/	-8.5%	-1.8%	5.3%	/
O=S(=O)(c1ccc(-c2csc(-c3cccnc3)n2)cc1)N1CCCCC1	?	?	-5.8%	-29.6%	-4.4%	28.2µM*
Nc1c(Br)cc2oc(-c3ccccc3)nc2c1Br	6.8%	8.3%	0.1%	-2.2%	-10.9%	-4.1%
SMILES	ALDH1A1 block	KDM4E inh	Tau fibril FP	Tau fluor cs	Tau fibril ThT	HPGD inh
CCC(C)NC(=O)CSc1nc2cc3c(cc2c(=O)n1CCCC(=O)NCc1ccc2c(c1)OCO2)OCO3 (centres undefined)	/	/	-0.9%	-0.2%	7.3%	/
COc1ccc(OC)c(-n2c(-c3ccc(C)cc3)n[nH]c2=S)c1	17.8µM*	-0.3%	-5.6%	-0.7%	-5.2%	?
CCCCCCC1Cc2cc(OC)c(OC)cc2C(C(C(=O)OCC)C(=O)OCC)O1 (centres undefined)	9.8%[13.5 µM]	/	3.1%[11.6 µM]	-16.1%[11.6 µM]	-11.0%[11.5 µM]	/
CCOc1ccc(NC(=O)CN2CCN(CC(=O)Nc3ccc(F)c(F)c3)CC2)cc1	3.98µM*	-7.1%	2.2%	-4.1%	-7.1%	-6.1%
Cc1cc2cc(CN(Cc3nnnn3C3CCCCC3)CC3CCCO3)c(=O)[nH]c2cc1C (centres undefined)	?	-12.4%	1.1%	8.8%	0.1%	-7.1%
O=C(NCCOc1nc(N2CCCCC2)nc(N2CCOCC2)n1)Nc1ccccc1	8.91µM*	13.4%	1.7%	-10.8%	3.0%	-7.8%
CC1CCCC(C)N1C(=O)COC(=O)c1cc(Br)ccc1Cl (centres undefined)	20µM*	-5.3%	2.1%	-8.1%	-4.3%	/
O=C(CSc1nccn1-c1cccc(Cl)c1)Nc1cccc(C(F)(F)F)c1	/	/	-14.6%	?	-11.8%	/
COc1ccc(NC(=S)Nc2ccc(N)c([N+](=O)[O-])c2)cc1	25.1µM*	1.5%	2.6%	?	15.8µM*	?
CC(C)C[C@H](N)c1nnc(S(=O)(=O)Cc2ccc(F)cc2)o1	1.58µM*	0.2%	?	-3.2%	-1.2%	25.1µM*
CCCCCCc1ccc(-c2ccc(C#N)cc2)cc1	8.0%	/	/	/	/	-11.9%
CC(C)c1ccc(CN(C(=O)C2COc3ccccc3O2)C2CCS(=O)(=O)C2)cc1 (centres undefined)	?	-0.9%	0.2%	-9.9%	-12.9%	-14.3%
Fc1ccccc1CSc1ccc(-c2ccco2)nn1	28.2µM*	?	-1.0%	-17.5%	-17.8%	/
CCOc1ccccc1OCCCOc1ccc(C)cc1Cl	1.6%	-3.0%	?	-12.5%	-18.1%	/

Assay outcomes from PubChem.
